High-throughput results deposited in PubChem BioAssay by National Center for Advancing Translational Sciences (NCATS).
In the library only some 10% were active in any assay of this set; here they are far more common.
HP1b chromo inh = inhibitors of HP1-beta chromodomain binding to methylated histone tails. hit rate 0.56% among 390,000. AlphaScreen HP1-beta / biotin-H3K9me3 peptide binding. Potency, µM (highest dose often 114 µM), without a hit: top-dose activity change, negative = inhibition, actives largely listed as inhibitors. P83916. AID 540317; also: nearly all actives have a fitted effect of over 70% in size
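AlphaScreen: HP1-beta (50 nM) preformed 30 min with biotin-H3(1-18)K9me3 peptide (50 nM) in PBS pH 7.4, 0.01% Tween-20. Compound added for 30 min at RT, then streptavidin donor/nickel chelate acceptor beads (10 ug/mL) for 30 min.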
BAZ2B block = blocks human BAZ2B; Q9UIF8; hit rate 4.4% among 360,000; AlphaScreen BAZ2B-H3K14Ac peptide displacement; Potency, µM (doses to about 114 µM), inactives show top-dose activity change, negative = inhibition, hits mostly inhibitors; also: % is scaled to controls: 0 for no effect and ±100 for the full control effect; nearly all actives have a fitted effect of over 60% in size
Target sequence (Q9UIF8 whole entry, looked up): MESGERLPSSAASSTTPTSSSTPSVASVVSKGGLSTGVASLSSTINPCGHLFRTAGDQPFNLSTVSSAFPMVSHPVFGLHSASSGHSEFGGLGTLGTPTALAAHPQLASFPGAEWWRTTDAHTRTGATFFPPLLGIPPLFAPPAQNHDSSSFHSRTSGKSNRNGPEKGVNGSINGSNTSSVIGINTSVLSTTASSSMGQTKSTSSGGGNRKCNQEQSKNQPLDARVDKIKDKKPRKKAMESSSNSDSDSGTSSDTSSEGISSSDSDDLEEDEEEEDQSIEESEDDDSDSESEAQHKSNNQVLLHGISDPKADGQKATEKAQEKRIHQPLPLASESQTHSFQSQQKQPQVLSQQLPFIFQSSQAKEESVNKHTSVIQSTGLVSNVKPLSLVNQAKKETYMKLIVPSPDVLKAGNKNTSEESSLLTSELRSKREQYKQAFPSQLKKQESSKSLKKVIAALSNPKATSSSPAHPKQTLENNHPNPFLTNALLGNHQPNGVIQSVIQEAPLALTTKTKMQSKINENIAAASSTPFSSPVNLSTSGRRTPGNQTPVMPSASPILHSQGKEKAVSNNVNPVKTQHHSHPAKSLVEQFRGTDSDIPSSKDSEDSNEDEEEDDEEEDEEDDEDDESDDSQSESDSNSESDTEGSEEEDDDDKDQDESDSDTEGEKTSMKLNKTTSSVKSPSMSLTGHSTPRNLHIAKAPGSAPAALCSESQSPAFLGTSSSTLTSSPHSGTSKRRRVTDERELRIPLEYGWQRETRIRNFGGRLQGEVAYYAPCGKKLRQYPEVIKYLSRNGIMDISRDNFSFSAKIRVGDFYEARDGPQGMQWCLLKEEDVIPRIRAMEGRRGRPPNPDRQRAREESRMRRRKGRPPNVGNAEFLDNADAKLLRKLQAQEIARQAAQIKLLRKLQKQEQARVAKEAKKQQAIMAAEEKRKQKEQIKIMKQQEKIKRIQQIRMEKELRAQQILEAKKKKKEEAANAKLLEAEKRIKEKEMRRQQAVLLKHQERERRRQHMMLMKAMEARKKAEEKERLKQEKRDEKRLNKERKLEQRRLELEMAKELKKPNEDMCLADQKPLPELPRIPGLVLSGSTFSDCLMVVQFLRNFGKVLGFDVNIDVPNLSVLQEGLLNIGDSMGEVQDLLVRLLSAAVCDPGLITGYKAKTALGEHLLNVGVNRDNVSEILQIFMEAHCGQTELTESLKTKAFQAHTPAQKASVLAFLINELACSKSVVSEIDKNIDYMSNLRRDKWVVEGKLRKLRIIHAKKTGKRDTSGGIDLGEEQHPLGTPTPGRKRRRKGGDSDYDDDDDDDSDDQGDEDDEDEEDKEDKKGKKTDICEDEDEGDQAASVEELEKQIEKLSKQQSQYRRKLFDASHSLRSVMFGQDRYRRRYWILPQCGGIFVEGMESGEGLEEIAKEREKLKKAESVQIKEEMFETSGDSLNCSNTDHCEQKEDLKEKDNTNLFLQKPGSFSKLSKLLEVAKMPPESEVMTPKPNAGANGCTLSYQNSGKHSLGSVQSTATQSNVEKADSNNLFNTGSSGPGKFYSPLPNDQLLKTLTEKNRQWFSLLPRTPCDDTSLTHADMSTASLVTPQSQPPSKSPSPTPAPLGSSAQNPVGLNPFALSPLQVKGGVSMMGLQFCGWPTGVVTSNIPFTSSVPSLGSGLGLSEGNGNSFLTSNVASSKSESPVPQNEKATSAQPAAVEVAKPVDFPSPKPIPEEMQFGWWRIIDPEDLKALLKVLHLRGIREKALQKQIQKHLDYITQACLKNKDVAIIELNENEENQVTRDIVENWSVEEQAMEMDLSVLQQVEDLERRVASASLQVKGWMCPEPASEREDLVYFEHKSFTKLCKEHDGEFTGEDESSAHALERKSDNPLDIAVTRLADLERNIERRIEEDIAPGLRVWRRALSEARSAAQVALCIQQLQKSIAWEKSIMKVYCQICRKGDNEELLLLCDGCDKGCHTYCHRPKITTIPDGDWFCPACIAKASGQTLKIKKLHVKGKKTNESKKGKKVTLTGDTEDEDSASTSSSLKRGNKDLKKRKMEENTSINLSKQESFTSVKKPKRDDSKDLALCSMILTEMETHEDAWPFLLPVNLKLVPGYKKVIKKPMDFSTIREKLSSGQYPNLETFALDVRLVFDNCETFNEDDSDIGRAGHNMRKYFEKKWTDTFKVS
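Protein-peptide AlphaScreen: BAZ2B 50 nM, b-H3K14Ac 50 nM, 1x PBS pH 7.4 + 0.01% Tween-20. Preincubation 30 min RT; cpd 30 min RT (top 110 uM); beads 20 min RT, light-protected.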
GLS inh = blocks human kidney-isoform glutaminase activity; AID 624170; GLS enzymatic activity, qHTS titration; hit rate 0.21% among 410,000; Potency, µM (top dose mostly 45.5 µM), without a hit: at the top dose activity change, negative = inhibition, hits mostly inhibitors; O94925; also: % is scaled to controls: 0 for no effect and ±100 for the full control effect
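Glutamate formation by hKGA was monitored fluorometrically using coupled glutamate oxidase, HRP and Amplex Red. Substrate was added as 1 mM L-glutamine solution; incubation was 30 min at RT after an initial read.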
G9a inh = inhibitors of human histone lysine methyltransferase G9a | Potency, µM (titrated, usually from 102 µM), without a hit: top-dose activity, negative = inhibition, most hits filed as inhibitors | G9a H3K9 monomethylation, AlphaScreen, 2 h | hit rate 8.8% among 350,000; also: % is scaled to controls: 0 for no effect and ±100 for the full control effect; nearly all actives have a fitted effect of over 75% in size
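G9a (20 nM) preincubated 15 min RT with compounds, then 500 nM biotinylated H3K9 peptide and 20 uM SAM added; 2 h RT reaction. Monomethyl-H3K9 product detected by AlphaScreen with anti-H3K9me1 antibody, streptavidin donor and anti-rabbit IgG acceptor beads.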
JMJD2A Tudor = JMJD2A Tudor domain (human) inhibition; hit rate 4.4% among 390,000; O75164; Potency, µM (series often up to 114 µM), without a hit: top-dose activity change, negative = inhibition, usual class: inhibitors; AlphaScreen JMJD2A-Tudor / H3K4me3 peptide binding; also: % is scaled to controls: 0 for no effect and ±100 for the full control effect; nearly all actives have a fitted effect of over 50% in size
* = called active by the depositor; u = inconclusive; x = not tested or not shown; ! = repeats disagree; [ ] = remark or other dose. Calls follow the shape of the dose curve; as a rule, active = well fitted curve in the direction sought with a large enough effect; inconclusive = small, poorly fitted or top-dose-only effect, or another doubt; inactive = no such curve, though single readings can be large; an effect the other way counts as inactive or inconclusive. Potency is read from the fitted curve at half-maximal effect.

SMILES	HP1b chromo inh	BAZ2B block	GLS inh	G9a inh	JMJD2A Tudor
Cc1cc(C)n(CCNC(=O)CC2C(=O)NCCN2Cc2ccccc2C(F)(F)F)n1 (centres undefined)	-26%	-1%	17%	45µM*	-21%
COC(=O)Cn1ncc(N2C3CC(CC(C)(C)C3)C2C)c(Cl)c1=O (centres undefined)	2%	10%	7%	6%[59 µM]	-21%
Cc1cccc(Nc2nnc(SCC(=O)Nc3cccnc3Cl)s2)c1	26%	-12%	16%	u	-14%
O=C(O)Cc1coc(-c2ccc(F)cc2)n1	36%	-1%	-9%	23%	-8%
Cc1c(C(=O)N/N=C/c2ccccn2)nnn1-c1nonc1N	29%	45µM*	-8%	u	89µM*
C=CCOc1cccc(C2C(C(=O)c3ccco3)=C(O)C(=O)N2Cc2cccnc2)c1 (centres undefined)	33%	9%	-12%	32µM*	-30%
O=C(Nc1ccc(OC(F)(F)F)cc1)c1ccc2nc[nH]c2c1	24%	-38%	0%	50µM*	-13%
COC(=O)CSC1=C(C#N)C(c2ccc3c(c2)OCO3)C2=C(CCCC2=O)N1 (centres undefined)	42%	4%	25%	u	-3%
COC(=O)c1[nH]c2cccc(OC)c2c1NC(=O)CCN1CC(C)CC(C)C1 (centres undefined)	49%	-22%	5%	50µM*	-1%
O=C1Cc2cc(S(=O)(=O)N3CCN(c4ccc(O)cc4)CC3)ccc2N1	x	x	-1%	x	126µM*
CN(C)c1ccc(C=c2c3cc(O)ccc3n3c2cc(-c2ccccc2)[n+]3C)cc1	50µM*	x	-10%	x	25µM*
COc1cc(C(=O)N2CCN(c3ccc([N+](=O)[O-])cc3)CC2)ccc1OCc1c(C)noc1C	5%	7%	0%	3%[59 µM]	-21%
CCCN(CC(=O)Nc1ccc(F)c(F)c1F)CC(=O)Nc1c(C)n(C)n(-c2ccccc2)c1=O	29%	4%	5%	11%[2.33 µM]	-5%
COc1cc(-c2nc(SCC(=O)Nc3ccc4c(c3)OCO4)c(-c3ccccc3)[nH]2)cc(OC)c1OC	u	u	-13%	11µM*	u
COc1cc(C2C(C(=O)OC(C)C)=C(C)Nc3[nH]c(=O)[nH]c(=O)c32)ccc1O (centres undefined)	45%	11%	15%	-70%	-13%
CCc1nc2ccc(C(=O)N3CCN(C(=O)c4ccco4)CC3)cn2c1N(C)CCC(C)C	x	x	28%	x	x
CCN(Cc1ccccc1)C1CCN(Cc2ccc(SC)cc2)CC1	u	50µM*	-11%	u	2.5µM*
O=c1[nH]c2ccccc2n1Cc1ccccc1	43%	-6%	0%	-14%[59 µM]	1%
CCOc1cc(/C=N/NC(=O)c2ccc(-c3csc(Nc4ccc(C)cc4)n3)cc2)ccc1OCC(=O)O	18%	25µM*	u	45µM*	u
CSc1nn2c(C(F)(F)F)cc(C(F)(F)F)nc2c1C(N)=O	50%	-13%	0%	2%	1%
Nc1nnc(CCS(=O)(=O)c2ccc(Cl)cc2)s1	22%	4%	0%	5%[12.7 µM]	-9%
Cc1cccc(CCNC(=O)c2ccc3c(c2)N(Cc2ccccc2F)C(=O)c2ccccc2S3)c1	13%	-11%	4%	8%[59 µM]	0%
c1ccc(-c2csc3nnc(SCc4ccc5c(c4)OCO5)n23)cc1	-5%	-30%	u	-54%[59 µM]	20µM*
COC(=O)CCC(=O)NC(=S)Nc1ccc(S(=O)(=O)Nc2cc(OC)nc(OC)n2)cc1	29%	-19%	7%	50µM*	-6%
Fc1ccc(-n2c(-c3ccc4ccccc4n3)n[nH]c2=S)cc1	21%	-9%	-8%	0%	-32%
COc1cc(CNn2c(C)n[nH]c2=S)cc(Cl)c1OCC(=O)NC(C)(C)C	52%	-7%	-25%	x	56µM*
Cc1ccc(SCC(=O)NNC(=O)CNC(=O)c2ccccc2F)cc1	13%[57 µM]	x	9%	x	-15%
CCc1nnc(NC(=O)C2CCCN2S(=O)(=O)c2ccc(C)cc2)s1 (centres undefined)	46%	4%	-13%	-39%	-5%
